Measurements published in PMC5540273 (PLoS ONE, 2017).

tested on: T1, TRKA; details: concentration: 1 μM, replicates: in singlicate; n = 1
T1 construct: gene NTRK1
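Further: KINOMEscan kinase panel screen.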

Structure (SMILES)	%Inh
CS(=O)(=O)c1ccc(-c2c(-c3ncn[nH]3)sc(N3CCOCC3)c2C#N)cc1	13%
CCn1c(-c2cccnc2O)nc2cnccc21 [SB-736715]	0%
Cc1cc(-c2ccc3c(c2)CC[C@@H](N[C@@H](C)c2ccccc2)C3)cnc1N.Cl [GW412617]	82%
COc1ccccc1CNC(=O)c1cc(C(=O)c2ccccc2C)c[nH]1 [GSK364507]	0%
Cc1cccc(-c2nc(-c3ccc(S(C)(=O)=O)cc3)sc2-c2ccnc(NCCc3ccccc3)c2)c1	0%
CC(=O)Nc1nc2cnc(Nc3cc(NC(=O)c4cccc(CCC#N)c4)ccc3C)nc2s1	0%
Cc1cccc(-c2nc(C)cc(Nc3ccncc3)n2)n1 [GSK257997]	39%
CS(=O)(=O)c1ccc(-c2nc3n(c2-c2ccncc2)CCC3)cc1 [SKF-105942]	0%
Cl.c1ccc(-c2n[nH]cc2-c2ccnc(-c3ccc(CN4CCOCC4)cc3)c2)nc1 [GW776245]	0%
Nc1ncnc2[nH]c(-c3ccccc3)nc12 [AH5015]	0%
O=C(O)COc1ncnc2cc(-c3ccc4[nH]ncc4c3)sc12	33%
COc1cc2ncn(-c3cc(OCC4CCCO4)c(C(N)=O)s3)c2cc1OC (stereo not shown) [GSK204607]	15%
Cc1ccc(NC(=O)Nc2cc(C(C)(C)C)nn2-c2ccccc2)cc1 [GSK1014915]	0%
Cc1cccc(-c2nc(Nc3ccc4[nH]ncc4c3)c3ccccc3n2)n1 [GW857175]	52%
CC(C)(C)c1ccc(C(=O)Nc2cn3cc(Cl)ccc3n2)cc1	0%
Cn1cncc1-c1ccc2ncnc(Nc3ccc(OCc4ccccc4)cc3)c2c1 [GW320571]	45%
O=C(Nc1n[nH]c2nc(-c3nccs3)c(Br)cc12)C1CC1 [SB-742251]	59%
CN1C(=O)C(Nc2ccc(Cl)c(C(=O)O)c2)=C(c2ccc(Cl)cc2)C1=O [SB-404290]	0%

Structure (SMILES)	%Inh
Cc1cc(N2Cc3ccccc3C2)nc(Nc2ccc(S(=O)(=O)N3CCOCC3)cc2)n1.Cl [GSK1669917]	0%
CN(C)CCN(C)C(=O)c1cc(-c2ccncc2)c(-c2ccc(Cl)c(O)c2)o1.Cl.Cl [SB-710397]	0%
Cc1csc(-c2nc(Nc3ccncc3)c3ccccc3n2)n1 [GW869640]	44%
Cc1ccc(NC(=O)Nc2cccc(Cl)c2)cc1-c1ccc(C(=O)Nc2ccncc2)cc1 [GSK1398468]	0%
O=C(Nc1n[nH]c2cc(-c3cccc(F)c3F)ccc12)C1CC1 [SB-733894]	38%
O=C(Nc1ccccc1)Nc1cccc(Oc2ccc3nccn3n2)c1	0%
Cl.O=C(Nc1cccc(-c2nn3ncccc3c2-c2ccnc(Nc3cccnc3)n2)c1)c1c(F)cccc1F [GSK312879]	0%
O=C(Nc1n[nH]c2nc(-c3nccs3)c(Br)cc12)C1CCCC1 [SB-742609]	0%
COc1cc(Nc2nccc(N3CCC(NC(=O)Nc4cc(C)ccc4C)C3)n2)cc(OC)c1OC (stereo not shown) [GSK1379762]	18%
COc1cc2nccc(Nc3ccc(NC(=O)c4ccc(C)cc4)c(O)c3)c2cc1OC.Cl [GW440132]	36%
O=C(Nc1ccc2c(c1)OCO2)NC1CCN(c2ccnc(Nc3ccc(F)cc3)n2)C1 (stereo not shown) [GSK1379724]	0%
O=C1NC(=O)C(N2CCc3ccccc32)=C1c1ccccc1Cl [SB-373598]	22%
Fc1cccc(COc2nnc(-c3ccc4c(c3)CCO4)o2)c1	24%
Cc1cccc(-c2nc(Nc3cccc(C(N)=O)c3)c3ccccc3n2)n1 [GW876019]	0%
Cc1c(O)cccc1Nc1ccnc2ccc(C(F)(F)F)cc12.Cl [GW466413]	9%
COc1ccc(Nc2nccc(-c3cccc(NC(=O)c4cc5cc(F)ccc5[nH]4)c3)n2)cc1 [GSK1229782]	52%
Cc1cc(NCC(c2ccccc2)c2ccccc2)nc(NCc2ccc(C(F)(F)F)cc2)n1 [GW497681]	0%

tested on: TRKB; details: concentration: 1 μM, replicates: in singlicate; n = 1

Structure (SMILES)	%Inh
CS(=O)(=O)c1ccc(-c2c(-c3ncn[nH]3)sc(N3CCOCC3)c2C#N)cc1	0%
CCn1c(-c2cccnc2O)nc2cnccc21 [SB-736715]	3%
Cc1cc(-c2ccc3c(c2)CC[C@@H](N[C@@H](C)c2ccccc2)C3)cnc1N.Cl [GW412617]	10%
COc1ccccc1CNC(=O)c1cc(C(=O)c2ccccc2C)c[nH]1 [GSK364507]	24%
Cc1cccc(-c2nc(-c3ccc(S(C)(=O)=O)cc3)sc2-c2ccnc(NCCc3ccccc3)c2)c1	0%
CC(=O)Nc1nc2cnc(Nc3cc(NC(=O)c4cccc(CCC#N)c4)ccc3C)nc2s1	6%
Cc1cccc(-c2nc(C)cc(Nc3ccncc3)n2)n1 [GSK257997]	0%
CS(=O)(=O)c1ccc(-c2nc3n(c2-c2ccncc2)CCC3)cc1 [SKF-105942]	0%
Cl.c1ccc(-c2n[nH]cc2-c2ccnc(-c3ccc(CN4CCOCC4)cc3)c2)nc1 [GW776245]	0%
Nc1ncnc2[nH]c(-c3ccccc3)nc12 [AH5015]	45%
O=C(O)COc1ncnc2cc(-c3ccc4[nH]ncc4c3)sc12	42%
COc1cc2ncn(-c3cc(OCC4CCCO4)c(C(N)=O)s3)c2cc1OC (stereo not shown) [GSK204607]	0%
Cc1ccc(NC(=O)Nc2cc(C(C)(C)C)nn2-c2ccccc2)cc1 [GSK1014915]	28%
Cc1cccc(-c2nc(Nc3ccc4[nH]ncc4c3)c3ccccc3n2)n1 [GW857175]	12%
CC(C)(C)c1ccc(C(=O)Nc2cn3cc(Cl)ccc3n2)cc1	0%
Cn1cncc1-c1ccc2ncnc(Nc3ccc(OCc4ccccc4)cc3)c2c1 [GW320571]	0%
O=C(Nc1n[nH]c2nc(-c3nccs3)c(Br)cc12)C1CC1 [SB-742251]	62%
CN1C(=O)C(Nc2ccc(Cl)c(C(=O)O)c2)=C(c2ccc(Cl)cc2)C1=O [SB-404290]	0%

Structure (SMILES)	%Inh
Cc1cc(N2Cc3ccccc3C2)nc(Nc2ccc(S(=O)(=O)N3CCOCC3)cc2)n1.Cl [GSK1669917]	0%
CN(C)CCN(C)C(=O)c1cc(-c2ccncc2)c(-c2ccc(Cl)c(O)c2)o1.Cl.Cl [SB-710397]	43%
Cc1csc(-c2nc(Nc3ccncc3)c3ccccc3n2)n1 [GW869640]	12%
Cc1ccc(NC(=O)Nc2cccc(Cl)c2)cc1-c1ccc(C(=O)Nc2ccncc2)cc1 [GSK1398468]	0%
O=C(Nc1n[nH]c2cc(-c3cccc(F)c3F)ccc12)C1CC1 [SB-733894]	11%
O=C(Nc1ccccc1)Nc1cccc(Oc2ccc3nccn3n2)c1	0%
Cl.O=C(Nc1cccc(-c2nn3ncccc3c2-c2ccnc(Nc3cccnc3)n2)c1)c1c(F)cccc1F [GSK312879]	30%
O=C(Nc1n[nH]c2nc(-c3nccs3)c(Br)cc12)C1CCCC1 [SB-742609]	59%
COc1cc(Nc2nccc(N3CCC(NC(=O)Nc4cc(C)ccc4C)C3)n2)cc(OC)c1OC (stereo not shown) [GSK1379762]	0%
COc1cc2nccc(Nc3ccc(NC(=O)c4ccc(C)cc4)c(O)c3)c2cc1OC.Cl [GW440132]	0%
O=C(Nc1ccc2c(c1)OCO2)NC1CCN(c2ccnc(Nc3ccc(F)cc3)n2)C1 (stereo not shown) [GSK1379724]	19%
O=C1NC(=O)C(N2CCc3ccccc32)=C1c1ccccc1Cl [SB-373598]	0%
Fc1cccc(COc2nnc(-c3ccc4c(c3)CCO4)o2)c1	0%
Cc1cccc(-c2nc(Nc3cccc(C(N)=O)c3)c3ccccc3n2)n1 [GW876019]	0%
Cc1c(O)cccc1Nc1ccnc2ccc(C(F)(F)F)cc12.Cl [GW466413]	0%
COc1ccc(Nc2nccc(-c3cccc(NC(=O)c4cc5cc(F)ccc5[nH]4)c3)n2)cc1 [GSK1229782]	36%
Cc1cc(NCC(c2ccccc2)c2ccccc2)nc(NCc2ccc(C(F)(F)F)cc2)n1 [GW497681]	14%
